Laboratory results: PubChem BioAssay (NCI)
The panel holds about 83,000 compounds, 20% with a hit somewhere; the sample as a whole holds those more often.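 Note: values are percent growth. 100 is the growth of untreated cells, values between 100 and 0 indicate rising inhibition; between -100 and 0 indicates cell death.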 Unmarked numbers belong to inactive results. Active and inactive are the calls of the source. Rule for the calls: active = growth percent below 10; inactive = the rest.

Experiments:
Experiment in all cases: NCI-60 one-dose screen, 48 h (100 = growth as untreated, 0 = no growth, -100 = all killed)
Settings in all cases: 10 µM unless noted
[1] = tested on: BT-549 breast
[2] = tested on: MDA-MB-435 melanoma
[3] = tested on: SW-620 colon
[4] = tested on: MCF7 breast
[5] = tested on: HCT-116 colon
[6] = tested on: HCC-2998 colon
[7] = tested on: KM12 colon

Compound | growth [1] | growth [2] | growth [3] | growth [4] | growth [5] | growth [6] | growth [7]
C=CCn1c(SCC(=O)Nc2ccc(C(=O)/C=C/c3ccc(Cl)cc3)cc2)nnc1-c1cc(OC)c(OC)c(OC)c1 | 94% | 93.2% | 98.2% | 41% | 6.42% (active) | 106% | –
O=C1CCc2ccccc2N1 | 107% | 97.6% | 102% | 96.6% | 101% | 84.8% | –
CC(/C=C/c1ccccc1)=N/NC(=O)c1ccncc1 | 105% | 106% | 98.7% | 93.6% | 92.7% | 107% | –
Cc1cccc2nc3c(n12)C(=O)C(=O)c1ccccc1-3 | 78.6% | -86% (active) | 79.4% | 47.9% | 38.7% | 115% | –
COc1cc(NC(=O)Nc2cnc(Nc3ccc(N4CCOCC4)cc3)nc2Oc2ccc(C(F)(F)F)cc2)cc(OC)c1 | 111% | 107% | 107% | 101% | 104% | 104% | –
Nc1ccc2c(c1)C(=O)C(=O)c1c-2nc2ccccn12 | -34.6% (active) | -87.3% (active) | 4.01% (active) | -54.7% (active) | 1.3% (active) | 19.4% | –
COc1ccc(-c2cs/c(=N\N=C\c3ccc(O)cc3O)n2/N=C/c2ccc(O)cc2O)cc1 | -10.4% (active) | -32.8% (active) | -51.3% (active) | -11.5% (active) | -52.8% (active) | 4.8% (active) | -51% (active)
O=C(Nc1nc2ccc(C(F)(F)F)cc2s1)c1cc(Cl)ccc1O | -8.57% (active) | 10.2% | 12.8% | -1.08% (active) | 4.81% (active) | 10.9% | –
N#Cc1c(-c2ccc(F)cc2)nc(N/N=C/c2c[nH]c3ccccc23)nc1N1CCOCC1 | 75.5% | 77.2% | 7.62% (active) | 51.5% | 44.3% | 59% | 40%
N#Cc1c(-c2ccc(Cl)cc2)cc(-c2cc3ccccc3o2)nc1SCC(=O)c1ccc(Cl)cc1 | 112% | 104% | 94.2% | 112% | 94.1% | 102% | 94.9%
Nc1c(C(=O)Nc2cccc3ccccc23)sc2nc3c(cc12)CCCCC3 | 12.6% | -32.2% (active) | 24.3% | 17.7% | 8.52% (active) | 33.1% | –
CC1CCN(CCCCCOc2ccc3oc4cc(Cl)ccc4c(=O)c3c2)CC1 | 81.8% | 3.73% (active) | 36.8% | 45.9% | 23.3% | 79.3% | –
Nc1c(C(=O)Nc2cccc3ccccc23)sc2nc3c(cc12)COCC3 | 51.3% | -1.93% (active) | 24.9% | 18.7% | 26.3% | 85.5% | –
COc1ccc(-c2nc(C#N)c(NCC(c3ccco3)N3CCCC3)o2)cc1 (stereo not drawn) | 66.7% | -23.5% (active) | 27.3% | 19.6% | 27% | 67% | –
O=C(Nc1cc(Nc2ncccc2-c2ncnc3nc[nH]c23)ccc1F)c1cc(C(F)(F)F)cc(C(F)(F)F)c1 | -25.2% (active) | 6.76% (active) | 13.1% | -2.67% (active) | -43% (active) | -83.4% (active) | –
CC(=O)c1ccc(NC(=O)CSc2nnc(-c3cc(-c4ccc(Cl)cc4)nc4ccccc34)o2)cc1 | 79.7% | 85.5% | 75.6% | 55.8% | 20.8% | 101% | 89.3%
N#Cc1c(-c2ccc(F)cc2)c(C#N)c2c(C#N)c(N)nn2c1N | 95.9% | 101% | 107% | 96.7% | 92.5% | 90.3% | –

Compound | growth [1] | growth [2] | growth [3] | growth [4] | growth [5] | growth [6] | growth [7]
Cc1cccc(C)c1NCc1nnc(-c2ccc(O)cc2)o1 | 97.1% | 99.1% | 100% | 90.6% | 102% | 100% | –
C=C1C(=O)O[C@H]2[C@H]1CC/C(COC(=O)N1CCC[C@H]1C(=O)Nc1ccc(OC)c(C(N)=O)c1O)=C\CC[C@@]1(C)O[C@@H]21 | 38.5% | 44.3% | 2.83% (active) | 12.1% | 14.8% | 94.8% | –
COC(=O)/C=C/c1cc(OC(C)=O)c2c(c1)C(C(=O)OC)C(c1ccc(OC(C)=O)c(OC(C)=O)c1)O2 (stereo not drawn) | -4.09% (active) | -26.1% (active) | 20.5% | 10% | 9.77% (active) | 25.5% | –
O=C(Nc1cc(Br)ccn1)c1cc2cc(Nc3nc(-c4ccccc4)nc4ccccc34)ccc2oc1=O | 103% | 116% | 104% | 91.1% | 98.5% | 92.7% | –
Cc1ccc(C2=N[C@H]3CCC[C@@H]3N(c3ccccc3)C(C(Cl)Cl)=N2)cc1 | 106% | 103% | 107% | 87% | 97.7% | 110% | –
COC(=O)[C@]1(C)CCC[C@]2(C)[C@H]3C[C@H]4C(C(C)C)=C[C@]3(CC[C@H]21)[C@@H]1C(=O)N(CCC#N)C(=O)[C@@H]14 | 59.5% | 86.5% | 89.9% | 72.2% | 70.8% | 94.1% | –
OCCNc1nc(NCCO)nc(Nc2ccc(C3=NN(c4cc(Cl)cc(Cl)c4)C(c4ccccc4)C3)cc2)n1 (stereo not drawn) | 59.4% | 49.5% | 60% | 16.3% | 33.8% | 52.8% | –
N#Cc1c(-c2ccc(F)cc2)nc(N=Nc2c(O)[nH]c3ccccc23)nc1N1CCOCC1 | 91.4% | 67.7% | 66.7% | 64.4% | 47.2% | 96.2% | –
C#CCOC(=O)[C@]1(C)CCC[C@]2(C)[C@H]3C[C@H]4C(C(C)C)=C[C@]3(CC[C@H]21)[C@@H]1C(=O)CCC(=O)[C@@H]14 | 91.7% | 97.7% | 86.9% | 83.2% | 77.8% | 102% | –
Nc1ccc(C2=NN(C(=O)c3cc(-c4ccc(Cl)cc4)nc4ccccc34)C(c3ccc(Cl)cc3)C2)cc1 (stereo not drawn) | 52.3% | -23.1% (active) | 29.6% | 14.8% | 23% | 62.9% | –
COc1ccc2[nH]c(=O)c(/C=C/C(=O)c3ccccc3OC)cc2c1 | 18.9% | -10% (active) | 8.4% (active) | 10% | 16% | 23.1% | –
CN1CCN(CC#CCOC(=O)CNC(=O)[C@]23CCC(C)(C)C[C@H]2C2=CC[C@@H]4[C@@]5(C)CC[C@H](O)C(C)(C)[C@@H]5CC[C@@]4(C)[C@]2(C)CC3)CC1 | 88.9% | 101% | 86.8% | 72% | 76.2% | 106% | –
COc1ccc(/C=C/C(=O)/C=C(/C=C/c2ccc(OC)c(OC)c2)OB(F)F)cc1OC | 44.3% | 8.23% (active) | -21.8% (active) | 20.1% | -45.6% (active) | 102% | –
N#CC1(C#N)C2=C(CCCC2)NC(c2c(F)cccc2Cl)C1(C#N)C#N (stereo not drawn) | 60.4% | 18% | 48.8% | 21.1% | 52.7% | 97.6% | –
Cc1cc(C)c2nc(Nc3nc(C)c(C)c(=O)[nH]3)nc(C)c2c1 | 9.69% (active) | 15.7% | 9.96% (active) | 3.09% (active) | 3.76% (active) | 21.9% | 11.3%
CNS(=O)(=O)c1cccc(-c2ccc3c4c(n(C)c(=O)c3c2)-c2ccccc2C4=O)c1 | 76.6% | 74.5% | 46.4% | 18.5% | 36.4% | 90.6% | –
